Compounds without any hit were thinned out: in the full panel of roughly 83,000, 20% have a hit.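 In brief: 96-well plates, 48 h treatment, single concentration, percent growth endpoint.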 Activity calls are given as the source filed them. The calls were made as follows: active = growth percent below 10; inactive = the rest.

The subject of the experiment is NCI-H226 lung. As to the kind of experiment: NCI-60 one-dose screen, 48 h (100 = growth as untreated, 0 = no growth, -100 = all killed). Particulars: 10 µM unless noted.
As for `O=C(Nc1cccc2ccccc12)c1cc2ccccc2cc1O`, the growth was 12.5% (inactive).

In the case of `COc1cc2c(O)n(CCCN3CCOCC3)c3c4cnc5cccc(c(=O)c3c2cc1OC)c54`, the growth is 38.2% (inactive).

For the molecule `C#CCNC(=O)CC[C@@H](C)[C@H]1CC[C@H]2[C@@H]3CC[C@@H]4CC(=O)CC[C@]4(C)[C@H]3CC[C@]12C`, the growth was -63.7% [100 µM] (active).

Consider `COc1ccc(NC(=O)Nc2ccc(-c3cccnc3)cc2N2CCC(CO)CC2)cc1`, for which the growth is 86.8% (inactive).

Take `CC1(C(=O)O)CCC(N)(C(=O)O)C1(C)C` (centres undefined): the growth was 108% (inactive).

With `COc1ncc(-c2ccc3nccc(C#CCCCCC(=O)NO)c3c2)cc1NS(=O)(=O)c1ccc(F)cc1F`, the growth is 9.85% (active).

In the case of `O=C(O)CC1CCCCC1c1ccccc1` (centres undefined), the growth is 98.7% (inactive).

As to `CC(C)=CC/C=C(/C)[C@H]1CC[C@]2(C)[C@@H]1CC[C@@H]1[C@@]3(C)CCC(=O)NC(C)(C)[C@@H]3CC[C@]12C`, the growth was -1.12% [100 µM] (active).

For `Cc1nc(Cl)c2c(n1)N(C)c1ccc(Cl)cc1C(C)C2` (centres undefined), the growth is 87.7% (inactive).

As for `Cc1ccc(N)c(O)c1`, the growth was 97.5% (inactive).

In the case of `Nc1ccc(Cl)c([N+](=O)[O-])c1`, the growth was 101% (inactive).

For the molecule `O=[N+]([O-])c1cccc(N=NNc2cccc([N+](=O)[O-])c2)c1`, the growth is 108% (inactive).

Take `C=C(C)[C@@H]1CC[C@]2(C)[C@H](CC[C@@H]3[C@@H]([C@@](C)(O)CCC=C(C)C)CC[C@]32C)[C@@]1(C)CCC(=O)N1CCN(C)CC1`: the growth is -72% [100 µM] (active).

On to `Cn1cc(-c2noc(C(=O)c3cn(C)c4ncc(Br)cc34)n2)c2ccccc21`, for which the growth is 99.3% (inactive).
